TEAD-YAP inh = TEAD-YAP interaction inhibition; HEK-TIYL cells, TEAD-Gal4/YAP UAS-luciferase luminescence; inhibition, % at 9.12 µM; 640,000 tested, 1.4% active; in the data active = inhibition above about 32%
FBW7 activator = activators of human E3 ligase FBW7; Q969H0; AlphaScreen FBW7–phospho-cyclin E peptide binding, activator screen; normalized activity (activation), % at 26.1 µM; 650,000 tested, 0.13% active; in the data active = normalized activity above about 1.9%;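 note: purified mutant Fbw7 with reduced substrate affinity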
Target sequence (Q969H0 whole entry, looked up): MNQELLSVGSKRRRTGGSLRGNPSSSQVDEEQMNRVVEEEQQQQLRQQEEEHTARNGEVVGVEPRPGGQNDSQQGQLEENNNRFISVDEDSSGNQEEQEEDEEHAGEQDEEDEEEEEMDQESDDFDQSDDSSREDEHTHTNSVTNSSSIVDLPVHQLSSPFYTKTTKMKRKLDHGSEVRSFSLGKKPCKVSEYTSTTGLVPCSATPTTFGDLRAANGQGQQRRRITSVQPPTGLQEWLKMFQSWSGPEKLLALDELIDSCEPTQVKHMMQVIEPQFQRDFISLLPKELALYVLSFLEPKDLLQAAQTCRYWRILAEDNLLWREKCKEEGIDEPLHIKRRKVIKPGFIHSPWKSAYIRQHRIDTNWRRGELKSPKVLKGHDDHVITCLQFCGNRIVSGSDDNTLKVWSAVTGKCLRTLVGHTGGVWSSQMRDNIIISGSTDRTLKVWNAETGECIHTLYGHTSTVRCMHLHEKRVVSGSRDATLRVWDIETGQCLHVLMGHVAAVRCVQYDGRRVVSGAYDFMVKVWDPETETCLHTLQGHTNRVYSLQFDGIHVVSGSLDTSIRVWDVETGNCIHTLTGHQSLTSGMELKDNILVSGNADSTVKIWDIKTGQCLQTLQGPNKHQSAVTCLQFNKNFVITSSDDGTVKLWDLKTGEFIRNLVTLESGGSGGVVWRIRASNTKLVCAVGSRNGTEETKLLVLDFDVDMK
MITF primary = blocks human microphthalmia-associated transcription factor; inhibition, % at 2.6 µM; AlphaScreen MITF homodimerization, bead proximity signal; AID 1259374; 650,000 tested, 0.91% active; in the data active = inhibition above about 50%
GPR151 activ = activators of human GPR151; AID 1508602; 650,000 tested, 1% active; activation, % at 11.2 µM; PathHunter beta-arrestin GPR151 cells, luminescence; in the data active = activation above about 4.9%
MITF confirm = confirmation of human MITF inhibitors. shares compounds with MITF primary. AlphaScreen MITF homodimerization, biotin/His-MITF beads. inhibition, % at 2.6 µM. 4,700 tested, 16% active;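 active = inhibition above a cutoff derived from the DMSO control wells, cut at about 28% in these data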;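 note: inhibitors lower the bead chemiluminescence by keeping MITF from dimerizing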
AlphaScreen DR = optically interferes with AlphaScreen signal in dose response | IC50, µM | 480 tested, 6% active | AlphaScreen optical interference counterscreen, cell-free | shares compounds with MITF primary | AID 1259373; call rule not given here
AlphaScreen intf2 = AlphaScreen optical interference, counter-screen | shares compounds with MITF primary | LysRS AlphaScreen counterscreen, signal interference, triplicate | inhibition, % at 2.6 µM | 4,700 tested, 7.6% active | AID 1259376;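 active = inhibition above a cutoff derived from the DMSO control wells, cut at about 30% in these data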
Each line names hits and unclear results; the compound was inactive in the other large screens (follow-up assays come after a bar, where shown). Rows were chosen to be rich in hits. Some 3.4% of all compounds tested hit in one or more screens of this group.

CS(=O)(=O)N(CC(=O)Nc1ccc(F)c(Cl)c1)c1ccccc1F	none
COc1cccc(CN2C(=O)C3C(C(=O)Nc4ccc(C)c(Cl)c4)C4C=CC3(O4)C2C(=O)NC2CCCC(C)C2C)c1 (stereo not drawn)	none
Cn1cccc1CN1CCN(C(=O)c2ccc(F)cc2)CC1	MITF primary 53 | MITF confirm inactive | AlphaScreen intf2 inactive
CCCCNS(=O)(=O)c1ccc(OC)c(Cl)c1Cl	none
Fc1ccc(CN2CCN(Cc3ccc4c(c3)OCO4)CC2)c(F)c1	MITF primary 61 | MITF confirm inactive | AlphaScreen intf2 inactive
CC1CCN(C(=O)C2CCN(S(=O)(=O)c3ccc(Br)cc3)CC2)CC1	none
COc1cc(/C=C2/C(=N)N3OC(C)=CC3=NC2=O)ccc1OCCOc1cccc(C)c1	none
COc1ccccc1-n1c(CNC(=O)C23CC4CC(CC(C4)C2)C3)nnc1SC	none
O=C(C1CCN(Cc2ccc(F)cc2)CC1)N1CCN(Cc2ccccc2)CC1	MITF primary 62 | MITF confirm inactive | AlphaScreen intf2 inactive
Cc1cc(N)ccc1NC(=O)CN1CCCC1	MITF primary 67.5 | MITF confirm inactive | AlphaScreen intf2 inactive
CCOC(=O)c1sc2nc(SCc3ccc(OC(F)(F)F)cc3)n(Cc3cccc(Cl)c3)c(=O)c2c1C	none
COc1ccc(C(=O)Nc2sc3c(c2C#N)CC(C)CC3)c(OC)c1 (stereo not drawn)	none
Cc1cccc(NC(=O)Oc2ccc(C(C)(C)c3ccc(OC(=O)Nc4cccc(C)c4)cc3)cc2)c1	none
CCc1ccc(NC(=O)CNCC(C)O)cc1 (stereo not drawn)	MITF primary 55.6 | MITF confirm inactive | AlphaScreen intf2 inactive
O=C(c1ccccc1F)N1CCN(Cc2ccncc2)CC1	MITF primary 73 | MITF confirm inactive | AlphaScreen intf2 inactive
CCOc1cc(/C=N/n2cnnc2)cc(I)c1O	MITF primary 65
CCCCNCCOCCOc1cc(C)ccc1Cl	MITF primary 54 | MITF confirm inactive | AlphaScreen intf2 inactive
Oc1ccc([C@H]2Oc3cc(O)cc(O)c3C[C@H]2O)cc1	none
O=C(CCl)N(c1ccccc1)c1ccccc1	TEAD-YAP inh 66.4
O=C(CN1C(=O)CCC1=O)Nc1ccc(I)cc1	none
Cc1ccc(S(=O)(=O)NNc2nc(-c3ccccc3)c3cc(Cl)ccc3n2)cc1	none
COc1ccc(CN2CCCC(C(=O)N3CCCCC3)C2)c(OC)c1OC (stereo not drawn)	MITF primary 75 | MITF confirm inactive | AlphaScreen intf2 inactive
Nc1nonc1-c1nc2ccccc2n1CCCc1nn[nH]n1	none
CN(C)CCN(C)Cc1ccc(F)c(F)c1	MITF primary 51 | MITF confirm inactive | AlphaScreen intf2 inactive
COc1cc(CN2CCN(C(=O)c3ccco3)CC2)cc(OC)c1OC	none
CCCCn1c(SCC(=O)Nc2ccccc2OC)nc2ccsc2c1=O	MITF primary 58 | MITF confirm inactive | AlphaScreen intf2 inactive
O=C(c1cnn(-c2ccccc2)n1)N1CCC(Cn2cnc3ccccc32)CC1	MITF primary 58 | MITF confirm inactive | AlphaScreen intf2 inactive
Nc1nc(Nc2ccccc2)nc2nc[nH]c12	MITF primary 60 | MITF confirm inactive | AlphaScreen intf2 inactive
O=C(CN1CCC(Cn2cnc3ccccc32)CC1)N1CCC(Cc2ccccc2)CC1	TEAD-YAP inh 60.9, MITF primary 73.5 | MITF confirm inactive | AlphaScreen intf2 inactive
COc1ccc(CN2CCN(Cc3ccc4c(c3)OCO4)CC2)cc1	MITF primary 64 | MITF confirm inactive | AlphaScreen intf2 inactive
Clc1ccc(CN2CCN(Cc3c[nH]c4ccccc34)CC2)cc1	MITF primary 75 | MITF confirm 84 | AlphaScreen DR inactive | AlphaScreen intf2 inactive
C/C(=N\N1CCOCC1)c1ccc(-n2ccnc2)cc1	MITF primary 76 | MITF confirm inactive | AlphaScreen intf2 inactive
COC(=O)COc1ccc(NC(=O)C(c2ccccc2)c2ccccc2)cc1	none
Cc1nc2ccccc2n1CC1CCN(C(=O)CN2C(=O)CCC2=O)CC1	MITF primary 64.8 | MITF confirm inactive | AlphaScreen intf2 inactive
COc1ccc(CCNCC(=O)N2c3ccccc3C(C)CC2(C)C)cc1 (stereo not drawn)	none
Clc1ccc(Nc2nc3nonc3nc2Nc2ccc(Br)cc2)cc1Cl	none
CCN1C=CC(=C(/C=C2\C=CC=CC2=O)CS(=O)(=O)O)C=C1	MITF primary 65 | MITF confirm inactive | AlphaScreen intf2 inactive
COc1ccc(C)cc1NC(=O)COc1ccc(S(=O)(=O)NC(C)C)cc1Cl	none
CCOC(=O)c1c(NC(=O)CN(C)Cc2ccccc2)sc2c1CC(C)(C)NC2(C)C	MITF primary 65 | MITF confirm inactive | AlphaScreen intf2 inactive
CC(C)(C)c1ccc(OCCn2cncn2)c(Cl)c1	MITF primary 58 | MITF confirm 32 | AlphaScreen DR inactive | AlphaScreen intf2 inactive
Cc1ccc(-c2nsc(SCC(=O)N3CCCCCC3)n2)cc1	none
O=C(C1CC1)N1CCC(O)(c2ccccn2)CC1	none
Cc1cccc(CN2CCC(C(=O)NC(C)C)CC2)c1	MITF primary 77 | MITF confirm inactive | AlphaScreen intf2 inactive
O=C1N[C@H](Cc2ccccc2)C(=O)N2CCN(C(=O)NC3CCCCC3)C[C@H]12	MITF primary 74.4 | MITF confirm 71.5 | AlphaScreen DR inactive | AlphaScreen intf2 inactive
CC(C)(C)c1ccc(OCc2n[nH]c(=S)n2N)cc1	none
CN=C1SC(CC(=O)Nc2cccc(C(=O)O)c2)C(=O)N1C (stereo not drawn)	MITF primary 53.2 | MITF confirm 36.4 | AlphaScreen DR inactive | AlphaScreen intf2 inactive
Cc1cc(C)n2c(SCCNCCO)nnc2n1	none
C/C(Cl)=C/COC(=O)c1ccc(N2C(=O)C3C4C=CC(C4)C3C2=O)cc1 (stereo not drawn)	none
O=C(CS(=O)CC(=O)Nc1ccc2c(c1)OCCO2)Nc1ccc(F)cc1 (stereo not drawn)	none
Cc1nc2ccccc2nc1N/N=C/c1ccc(O)c(C)c1O	none
CC(C)c1ccc(CNc2cc(N3CCN(S(=O)(=O)c4ccc(Cl)cc4)CC3)ccc2[N+](=O)[O-])cc1	none
CCOc1ccc(CN(C)CCN(C)C)cc1	MITF primary 85 | MITF confirm inactive | AlphaScreen intf2 inactive
Cc1ccc2c(c1)cc(CN(Cc1cccs1)C(=O)c1cccs1)c1nnnn12	none
CC(C)CC(=O)N1CCN(Cc2ccccc2[N+](=O)[O-])CC1	MITF primary 56 | MITF confirm inactive | AlphaScreen intf2 inactive
CCCS(=O)(=O)N1CCN(Cc2ccc(OCc3ccccc3)c(OC)c2)CC1	MITF primary 64 | MITF confirm inactive | AlphaScreen intf2 inactive
CCc1ccc(CN2CCN(C3CCCCC3)CC2)cc1	MITF primary 62 | MITF confirm inactive | AlphaScreen intf2 inactive
Cc1occc1-c1nnc(SCC(=O)NC(C)(C)C)n1Cc1ccccc1	none

Screening results: PubChem, The Scripps Research Institute Molecular Screening Center
